In PubChem BioAssay (EPA / NIEHS):
Values joined by “and” are separate entries in the source; they are usually repeats but may differ in a detail not shown here. Equal values may be shown once. Inconclusive results are not listed. Where a structure was tested more than once in an assay, its records may differ in their call. Active and inactive are the calls of the source. How the source made its calls, unless noted: active means hit-call score of the fitted dose curve at least 0.9, where 1 is the maximum; inactive means score below 0.9.

Columns and labels:
[1] = CCTE_Shafer_MEA_dev_mutual_information_norm: CCTE's Neural Network Formation Assay for Mutual Information Normalization, Shafer Lab (AID 2284091);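 on AC50: mutual information between electrodes summarised as area under curve across four recording days; potency is for a decrease in mutual information relative to DMSO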
Summary of the method: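 Exposure of primary rat cortical neurons began at plating and ran to DIV 12, with full media and treatment renewal after DIV 5 and 9 recordings. Mutual information AUC (DIV 5–12) was analysed for loss versus DMSO.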

[2] = CCTE_Shafer_MEA_dev_correlation_coefficient_mean: CCTE's Neural Network Formation Assay for Mean Correlation Coefficient, Shafer Lab (AID 2284093);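 on AC50: well mean pairwise spike train correlation integrated as AUC over recording days 5 to 12; potency fitted for loss of correlation relative to DMSO vehicle wells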
Summary of the method: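 Extracellular firing from rat cortical networks on 48-well MEAs, DMSO-referenced, negative fitting direction. Compound present from plating to DIV12; mean pairwise correlation per well integrated over DIV5–12 recordings by trapezoidal AUC.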

[3] = BSK_BT_PBMCCytotoxicity: PBMC Cytotoxicity Assessment in the BioMAP Diversity Plus: BT Assay (AID 2284225); settings: primary human B cells with PBMC;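 further: PBMC viability measured by Alamar Blue dye reduction fluorescence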
Summary of the method: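 Viability by Alamar Blue reduction (6 h, ex/em 546/580 nm) after 90 h culture of SEB/TSST-1-activated PBMC (20 ng/mL each) given compound 1 h before activation. DMSO served as baseline for curve fitting.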

[4] = read-out: Secreted IgG (sIgG), gene 3500; assay: BSK_BT_sIgG: BioMAP Diversity Plus: BT Assay for Secreted IgG (sIgG) Biomarker Activity (AID 2284226); settings: primary human B cells with PBMC
Summary of the method: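 ELISA quantitation of secreted IgG from human B cells co-cultured with PBMC, sampled 24 h post-dosing. Values fitted relative to DMSO vehicle as baseline, positive fitting direction.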

[5] = BSK_BT_Bcell_Proliferation: Viability Assessment in the BioMAP Diversity Plus: BT Assay for B cell Proliferation (AID 2284227); settings: primary human B cells with PBMC
Summary of the method: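 Using a human primary B cell–PBMC co-culture, the assay measures total protein by sulforhodamine B absorbance as a gauge of proliferation after 72 h. Analysis followed the positive fitting direction with DMSO as baseline.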

[6] = read-out: Interleukin 6 (IL6), IL6 (gene 3569); assay: BSK_BT_xIL6: BioMAP Diversity Plus: BT Assay for Interleukin 6 (IL6) Biomarker Activity (AID 2284228); settings: primary human B cells with PBMC
Summary of the method: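 B cells and peripheral blood mononuclear cells (human primary co-culture) were dosed with chemical, and after 24 h IL-6 released into the medium was measured by Luminex xMAP. Responses were analysed as gain of signal over DMSO control.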

[7] = read-out: Interleukin 17A (IL17A), IL17A (gene 3605); assay: BSK_BT_xIL17A: BioMAP Diversity Plus: BT Assay for Interleukin 17A (IL17A) Biomarker Activity (AID 2284229); settings: primary human B cells with PBMC
Summary of the method: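 Secreted IL-17A was the measured endpoint, read by Luminex xMAP multiplex in supernatants of a human B cell/PBMC co-culture harvested 24 h after chemical dosing. Signal increase relative to DMSO defined activity.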

[8] = read-out: Tumor necrosis factor (Homo sapiens) (UniProt P01375); assay: BSK_BT_xTNFa: BioMAP Diversity Plus: BT Assay for Tumor necrosis factor alpha (TNF-alpha) Biomarker Activity (AID 2284230); settings: primary human B cells with PBMC
Summary of the method: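 Endpoint derived in the positive direction versus DMSO vehicle. Cells: B cells together with PBMC, exposed 24 h before TNF-alpha in the medium was read on the Luminex xMAP platform.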

[9] = read-out: Vascular cell adhesion molecule 1 (VCAM1), VCAM1 (gene 7412); assay: BSK_MyoF_VCAM1: BioMAP Diversity Plus: MyoF Assay for Vascular cell adhesion molecule 1 (VCAM1) Biomarker Activity (AID 2284231); settings: primary human lung fibroblasts
Summary of the method: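 ELISA read-out of VCAM-1 on human lung fibroblasts 24 h after chemical treatment, with positive-direction curve fitting relative to DMSO controls. Parallel cultures were stained with sulforhodamine B for total protein to flag overt cytotoxicity.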

[10] = CCTE_Mundy_HCI_hNP1_Pro_ResponderAvgInten: CCTE's Proliferation Assay in human neuroprogenitor cells, Mundy Lab (AID 2284224; active means hit-call score of the fitted dose curve at least 0.9, where 1 is the maximum;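 further: human neural progenitor cells hNP1 derived from WA09 embryonic stem cells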)
Summary of the method: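 Human neuroprogenitors (hNP1, WA09 lineage) receive test chemical after 40 to 44 hours of attachment. A four-hour BrdU pulse begins twenty hours later, followed by fixation and high content imaging; signal is referenced to DMSO controls.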

Measured: AC50

Sequence of Tumor necrosis factor (Homo sapiens) (P01375 whole entry, looked up): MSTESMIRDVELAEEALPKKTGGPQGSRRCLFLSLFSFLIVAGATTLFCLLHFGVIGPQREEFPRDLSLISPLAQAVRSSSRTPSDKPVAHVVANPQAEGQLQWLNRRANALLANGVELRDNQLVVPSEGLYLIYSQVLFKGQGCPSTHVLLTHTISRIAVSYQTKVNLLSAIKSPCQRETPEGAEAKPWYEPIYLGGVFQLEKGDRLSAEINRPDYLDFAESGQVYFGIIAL

O=S(=O)(O)CCC(F)(F)C(F)(F)C(F)(F)C(F)(F)C(F)(F)C(F)(F)C(F)(F)C(F)(F)F
not listed: [10]
inactive: all other assays above

OCC(F)(F)C(F)(F)C(F)(F)C(F)(F)C(F)(F)C(F)(F)CO
not listed: [10]
inactive: all other assays above

NC(O)(C(F)(F)F)C(F)(F)F
not listed: [10]
inactive: all other assays above

NC(=O)C(F)(F)C(F)(F)C(F)(F)C(F)(F)C(F)(F)C(F)(F)C(F)(F)F
not listed: [1] | [2]
inactive: all other assays above

FC(F)(F)C(F)(F)C(F)(F)C(F)(F)C(F)(F)C(F)(F)C(F)(F)CCI
not listed: [10]
inactive: all other assays above

CC1=CC2C3C=CC(C3)C2C1C (configuration not stated)
inactive: [3] | [5] | [7] | [8] | [9]
active: [4] 20 µM | [6] 16.7 µM

CO[Si](C)(CCC(F)(F)C(F)(F)C(F)(F)C(F)(F)C(F)(F)C(F)(F)F)OC
not listed: [10]
inactive: all other assays above

O=S(=O)(O)CCC(F)(F)C(F)(F)C(F)(F)C(F)(F)F
not listed: [10]
inactive: all other assays above

O=C=Nc1cccc2c(N=C=O)cccc12
active: [4] 12 µM
not listed: [1] | [2] | [10]
inactive: all other assays above

C=CC(=O)OCC(F)(F)C(F)(F)C(F)(F)COC(=O)C=C
active: [1] 1.73 µM | [2] 8.13 µM | [3] 9.5 µM and 8.85 µM | [4] 6.41 µM and 7.8 µM | [5] 9.4 µM and 9.64 µM | [6] 10.4 µM and 8.91 µM | [7] 8.47 µM and 6.45 µM | [8] 8.9 µM and 9.3 µM | [9] 9.52 µM and 9.72 µM
inactive: [10]

OCCCC(F)(F)C(F)(F)C(F)(F)C(F)(F)C(F)(F)C(F)(F)C(F)(F)C(F)(F)F
active: [3] 46.4 µM and 23.2 µM | [4] 45.9 µM and 44.5 µM | [5] 43.8 µM and 31.8 µM | [6] 42.7 µM and 21.9 µM | [7] 22.9 µM and 21.7 µM | [8] 37.1 µM and 37 µM | [9] 12.8 µM and 9.88 µM
inactive: [10]

CNS(=O)(=O)C(F)(F)C(F)(F)C(F)(F)C(F)(F)C(F)(F)C(F)(F)C(F)(F)C(F)(F)F
active: [4] 27.6 µM | [8] 44.9 µM
inactive: [1] | [2] | [3] | [4] | [5] | [6] | [7] | [8] | [9]

CCOC(C=C(C)CCC=C(C)C)OCC
active: [9] 27 µM
not listed: [1] | [2] | [10]
inactive: all other assays above

OCCCCC(F)(F)C(F)(F)C(F)(F)C(F)(F)F
inactive: all assays above

O=C(Cl)C(F)(F)C(F)(F)C(F)(F)C(F)(F)C(F)(F)C(F)(F)C(F)(F)F
active: [3] 24.7 µM
inactive: [3] | [4] | [5] | [6] | [7] | [8] | [9]

OCC(F)(F)C(F)(F)C(F)(F)C(F)(F)C(F)(F)C(F)(F)C(F)(F)C(F)(F)CO
inactive: [1]
active: [2] 24.1 µM | [3] 46.1 µM and 47.5 µM | [4] 49.8 µM and 47.1 µM | [5] 46.8 µM and 47.9 µM | [6] 48.7 µM | [7] 51.3 µM and 19.6 µM | [8] 45.6 µM and 54 µM | [9] 47.9 µM and 45.4 µM

O=C(O)C(F)(F)OC(F)(F)C(F)(F)OC(F)(F)C(F)(F)OC(F)(F)F
active: [3] 14.8 µM
inactive: [3] | [4] | [5] | [6] | [7] | [8] | [9]

C[Si](Cl)(Cl)CCC(F)(F)C(F)(F)C(F)(F)C(F)(F)C(F)(F)C(F)(F)F
inactive: [3] | [4] | [5] | [6] | [7] | [8] | [9]
active: [8] 3.33 µM

O=S(=O)(Cl)C(F)(F)C(F)(F)C(F)(F)C(F)(F)C(F)(F)C(F)(F)C(F)(F)C(F)(F)F
active: [3] 8.8 µM and 16.2 µM | [8] 15.9 µM
inactive: [4] | [5] | [6] | [7] | [8] | [9]

OCC(F)(F)C(F)(F)C(F)(F)CO
not listed: [10]
inactive: all other assays above

NC(=O)C(F)(F)C(F)(F)C(F)(F)F
not listed: [10]
inactive: all other assays above

Cc1cc(O)c(C(C)(C)C)cc1C(C)(C)C
active: [3] 26.5 µM | [4] 12.9 µM | [5] 26.1 µM | [6] 17.2 µM | [7] 20 µM | [8] 33.3 µM | [9] 3.83 µM

CCN(CCO)S(=O)(=O)C(F)(F)C(F)(F)C(F)(F)C(F)(F)C(F)(F)C(F)(F)C(F)(F)C(F)(F)F
active: [4] 16.6 µM | [5] 46.4 µM and 30 µM | [6] 41.8 µM and 46.8 µM | [7] 20.2 µM and 21.2 µM | [8] 21.7 µM and 30 µM | [9] 12.6 µM and 13 µM
inactive: [1] | [2] | [10] | [3]

OC(O)C(F)(F)C(F)(F)F
not listed: [10]
inactive: all other assays above

O=S(=O)(OCC(F)(F)F)C(F)(F)C(F)(F)C(F)(F)C(F)(F)F
active: [3] 8.88 µM | [8] 3.48 µM
inactive: [3] | [4] | [5] | [6] | [7] | [8] | [9]

NC(=O)C(F)(F)C(F)(F)C(F)(F)C(F)F
not listed: [10]
inactive: all other assays above

NC(=O)C(F)(F)C(F)(F)C(F)(F)C(F)(F)C(N)=O
active: [8] 0.221 µM
inactive: [1] | [2] | [3] | [4] | [5] | [6] | [7] | [8] | [9]

O=C(O)C(F)(F)C(F)(F)C(F)(F)C(F)(F)C(F)(F)C(F)(F)C(F)F
inactive: [3] | [4] | [5] | [6] | [7] | [8] | [9]
active: [5] 21.8 µM

O=C(O)C(F)(F)C(F)(F)C(F)(F)OC(F)(F)F
not listed: [10]
inactive: all other assays above
